In PubChem BioAssay (NCI):
About 83,000 compounds went through this panel and 20% of them were active in at least one assay; those are over-represented in the sample as a whole.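 The endpoint reported here, percent growth, reads 100 for growth as untreated, 0 for no net growth and -100 for all cells dead.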 Activity calls are given as the source filed them. How the source made its calls: active means growth percent below 10; inactive means the rest.

Assays:
Assay in all cases: NCI-60 one-dose screen, 48 h (100 = growth as untreated, 0 = no growth, -100 = all killed)
Conditions in all cases: 10 µM
NCI-H23 lung = test system: NCI-H23 lung
NCI-H226 lung = test system: NCI-H226 lung
NCI-H322M lung = test system: NCI-H322M lung
HOP-62 NSCLC = test system: HOP-62 NSCLC
NCI-H460 lung = test system: NCI-H460 lung
HOP-92 NSCLC = test system: HOP-92 NSCLC
NCI-H522 lung = test system: NCI-H522 lung
A549/ATCC NSCLC = test system: A549/ATCC NSCLC
786-0 renal = test system: 786-0 renal
COLO 205 colon = test system: COLO 205 colon

Measured: growth

CCOc1ccc(Nc2nc3ccccc3nc2Nc2ccc(OCC)cc2)cc1
inactive: NCI-H23 lung 55.2% | NCI-H226 lung 85.6% | NCI-H322M lung 71.3% | HOP-62 NSCLC 64.9% | NCI-H460 lung 17.2% | HOP-92 NSCLC 27.6% | NCI-H522 lung 55.9% | A549/ATCC NSCLC 41.3% | 786-0 renal 32.1% | COLO 205 colon 95.9%

Cc1ccn2c(C(=O)c3ccc(Br)cc3)cc(-c3cc(-c4ccc(N(C)C)cc4)c(C#N)c(N)n3)c2c1
inactive: NCI-H23 lung 27.6% | NCI-H226 lung 60.5% | NCI-H322M lung 41% | HOP-62 NSCLC 78.8% | NCI-H460 lung 54.4% | HOP-92 NSCLC 31.2% | NCI-H522 lung 45.3% | A549/ATCC NSCLC 70.2% | 786-0 renal 40.9% | COLO 205 colon 47.5%

N#Cc1ccc(-c2nn(-c3ccc(C(=O)O)cc3)cc2CNc2ccc(Oc3ccccc3)cc2)cc1
inactive: NCI-H23 lung 12% | NCI-H226 lung 85.1% | NCI-H322M lung 88.2% | HOP-62 NSCLC 37.4% | NCI-H460 lung 40.2% | HOP-92 NSCLC 38.8% | NCI-H522 lung 66.8% | A549/ATCC NSCLC 46.5% | 786-0 renal 30.5% | COLO 205 colon 118%

Cc1cc(C)nc(/N=C(\N)Nc2ccc(S(=O)(=O)Nc3nc(C)cc(C)n3)cc2)n1
inactive: NCI-H23 lung 104% | NCI-H226 lung 102% | NCI-H322M lung 106% | HOP-62 NSCLC 104% | NCI-H460 lung 116% | HOP-92 NSCLC 117% | NCI-H522 lung 98.4% | A549/ATCC NSCLC 106% | 786-0 renal 111% | COLO 205 colon 120%

O=C(Nc1cc(Cl)cc(Cl)c1)Nc1cc(Cl)cc(Cl)c1
active: NCI-H23 lung -21.1% | NCI-H226 lung -37.8% | NCI-H322M lung -5.15% | HOP-62 NSCLC -30.3% | NCI-H460 lung -16.2% | HOP-92 NSCLC -33.8% | NCI-H522 lung -36.1% | A549/ATCC NSCLC 1.01% | 786-0 renal -1.4% | COLO 205 colon -98.9%

COc1cccc(-c2ccnc(/N=C(\N)Nc3ccc(S(=O)(=O)Nc4nc(C)cc(C)n4)cc3)n2)c1
inactive: NCI-H23 lung 98.2% | NCI-H226 lung 80.3% | NCI-H322M lung 107% | HOP-62 NSCLC 84.6% | NCI-H460 lung 106% | HOP-92 NSCLC 106% | NCI-H522 lung 91.5% | A549/ATCC NSCLC 102% | 786-0 renal 101% | COLO 205 colon 114%

CO[C@H]1CSS[C@@H]1Cn1nc(-c2ccc(Oc3ccccc3)cc2)c2c(N)ncnc21
active: NCI-H522 lung -13%
inactive: NCI-H23 lung 40.4% | NCI-H226 lung 16.6% | NCI-H322M lung 53.4% | HOP-62 NSCLC 41.3% | NCI-H460 lung 21.1% | HOP-92 NSCLC 20.5% | A549/ATCC NSCLC 22.1% | 786-0 renal 45% | COLO 205 colon 36.1%

COC(=O)c1c(C(=O)OC)c2n(c1C)[C@@H]([C@@H](C)[C@H]1CC[C@H]3[C@@H]4CCC5=CC(=O)CC[C@]5(C)[C@H]4CC[C@]13C)SC2
inactive: NCI-H23 lung 25% | NCI-H226 lung 15.7% | NCI-H322M lung 72.8% | HOP-62 NSCLC 64.1% | NCI-H460 lung 25.1% | HOP-92 NSCLC 26.3% | NCI-H522 lung 23.1% | A549/ATCC NSCLC 37.1% | 786-0 renal 73.4% | COLO 205 colon 16%

COc1ccc(-c2c(N)c(=O)n(C)c3ccccc23)cc1
inactive: NCI-H23 lung 67.7% | NCI-H226 lung 46.5% | NCI-H322M lung 77% | HOP-62 NSCLC 75.3% | NCI-H460 lung 88.1% | NCI-H522 lung 61.1% | A549/ATCC NSCLC 92.1% | 786-0 renal 73.5% | COLO 205 colon 103%
active: HOP-92 NSCLC 9.05%

O=C(Nc1cccc(C(F)(F)F)c1)c1cncc(C#Cc2cnc3cccnn23)c1
active: HOP-92 NSCLC 7.14%
inactive: NCI-H23 lung 12.7% | NCI-H226 lung 27.1% | NCI-H322M lung 71.6% | HOP-62 NSCLC 33.7% | NCI-H460 lung 70.7% | NCI-H522 lung 54.9% | A549/ATCC NSCLC 63% | 786-0 renal 40.1% | COLO 205 colon 82.3%

CCN1CCN(Cc2ccc(NC(=O)c3cccc(-n4cc(-c5ccc(NC(C)=O)nc5)nn4)c3)cc2C(F)(F)F)CC1
inactive: NCI-H23 lung 93% | NCI-H226 lung 99.9% | NCI-H322M lung 125% | HOP-62 NSCLC 121% | NCI-H460 lung 100% | HOP-92 NSCLC 72.6% | NCI-H522 lung 74.7% | A549/ATCC NSCLC 96.4% | 786-0 renal 58.5% | COLO 205 colon 57.3%

Cc1ccc(C(C)C)cc1NC(=O)c1ccccc1N(C)C
inactive: NCI-H23 lung 82.4% | NCI-H226 lung 99.3% | NCI-H322M lung 82.7% | HOP-62 NSCLC 97.1% | NCI-H460 lung 102% | HOP-92 NSCLC 73.8% | NCI-H522 lung 78.3% | A549/ATCC NSCLC 82.2% | 786-0 renal 81.7% | COLO 205 colon 105%

O=C(CNc1nc(-c2ccccc2)cs1)Nc1ccc([N+](=O)[O-])cc1Cl
active: NCI-H23 lung 0.556% | NCI-H522 lung -19.1%
inactive: NCI-H226 lung 31.5% | NCI-H322M lung 60.3% | HOP-62 NSCLC 42.4% | NCI-H460 lung 51.6% | HOP-92 NSCLC 29% | A549/ATCC NSCLC 44.1% | 786-0 renal 38.1% | COLO 205 colon 60.7%

O=C(CS(=O)(=O)c1oc(-c2ccc(Cl)cc2)nc1S(=O)(=O)c1ccc(Cl)cc1)N1CCOCC1
active: HOP-92 NSCLC -25.5% | NCI-H522 lung -14.8%
inactive: NCI-H23 lung 48.9% | NCI-H226 lung 78.2% | NCI-H322M lung 93.5% | HOP-62 NSCLC 84.3% | NCI-H460 lung 107% | A549/ATCC NSCLC 83.7% | 786-0 renal 40.3% | COLO 205 colon 10.5%

COc1ccc2nc(Nc3cccc(NC(=O)c4ccc(CN5CCN(C)CC5)c(C(F)(F)F)c4)c3)ccc2c1
active: NCI-H23 lung -94.9% | NCI-H226 lung -46.9% | NCI-H322M lung -64% | HOP-62 NSCLC -77.6% | NCI-H460 lung -84.5% | HOP-92 NSCLC -57% | NCI-H522 lung -85.7% | A549/ATCC NSCLC -54.7% | 786-0 renal -55.3% | COLO 205 colon -90.3%

COc1cccc(/C=N/NC(=O)c2ccc3nc(-c4ccc(Cl)cc4)[nH]c3c2)c1O
active: NCI-H23 lung -95.2% | NCI-H226 lung -85.8% | NCI-H322M lung -81.6% | HOP-62 NSCLC -91.9% | NCI-H460 lung -84.4% | HOP-92 NSCLC -85.2% | NCI-H522 lung -83% | A549/ATCC NSCLC -76.8% | 786-0 renal -90.3% | COLO 205 colon -88.8%

COc1cc(Cn2c(C(F)(F)F)cc3c(Cl)ncnc32)ccn1
active: NCI-H23 lung -66.6% | NCI-H322M lung -73.3% | NCI-H460 lung 2.75%
inactive: NCI-H226 lung 72.2% | HOP-62 NSCLC 32.1% | HOP-92 NSCLC 49.1% | NCI-H522 lung 56% | A549/ATCC NSCLC 92.6% | 786-0 renal 93.3% | COLO 205 colon 79.9%

Cc1ccc2nc(-c3ccc(-c4nnc(SCC(=O)Nc5ccc(Cl)cc5)o4)cc3)[nH]c2c1
active: NCI-H226 lung 9.53% | NCI-H460 lung 6.19%
inactive: NCI-H23 lung 29.1% | NCI-H322M lung 27.6% | HOP-62 NSCLC 61.8% | HOP-92 NSCLC 84.9% | NCI-H522 lung 51.1% | A549/ATCC NSCLC 29.1% | 786-0 renal 68.5% | COLO 205 colon 46.1%

CCCn1c(=O)c2[nH]c(-c3ccc(OCc4nc5ccc(F)cc5[nH]4)cc3)nc2n(CCC)c1=O
inactive: NCI-H23 lung 26.3% | NCI-H322M lung 23.8% | NCI-H522 lung 24.3% | A549/ATCC NSCLC 36% | COLO 205 colon 25.5%
active: NCI-H226 lung -36.1% | HOP-62 NSCLC -19.4% | NCI-H460 lung -50.8% | HOP-92 NSCLC -27.5% | 786-0 renal -87.2%

Cc1cc(C)nc(SCC(=O)Nc2ccc(S(N)(=O)=O)cc2)n1
inactive: NCI-H23 lung 100% | NCI-H226 lung 98.5% | NCI-H322M lung 102% | HOP-62 NSCLC 108% | NCI-H460 lung 134% | HOP-92 NSCLC 101% | NCI-H522 lung 95.9% | A549/ATCC NSCLC 103% | 786-0 renal 105% | COLO 205 colon 124%

O=C(N=Nc1c(O)[nH]c2ccc(Br)cc12)c1ccc2nc(-c3ccccc3)[nH]c2c1
active: NCI-H23 lung -66.1% | NCI-H226 lung -47.9% | NCI-H322M lung -62.9% | HOP-62 NSCLC -61.9% | NCI-H460 lung -73.5% | HOP-92 NSCLC -78.8% | NCI-H522 lung -79% | A549/ATCC NSCLC -24.6% | 786-0 renal -92.9% | COLO 205 colon -67.5%

CCCCCc1ccc(S(=O)(=O)Nc2cc(-c3csc(N(C)C(C)=O)n3)ccc2N2CCN(C)CC2)cc1
inactive: NCI-H23 lung 44.3% | NCI-H226 lung 37.4% | NCI-H322M lung 63.6% | HOP-62 NSCLC 54.2% | NCI-H460 lung 23.6% | NCI-H522 lung 32.8% | A549/ATCC NSCLC 57.7%
active: HOP-92 NSCLC -12.9% | 786-0 renal 8.85% | COLO 205 colon -65.6%

O=c1cc(-c2ccccc2)oc2cc(OCCCCNCc3ccccc3)cc(O)c12
inactive: NCI-H226 lung 59.6% | NCI-H322M lung 57.5% | HOP-62 NSCLC 61% | HOP-92 NSCLC 31.8% | NCI-H522 lung 34.2% | A549/ATCC NSCLC 49.3%
active: NCI-H23 lung -73.7% | NCI-H460 lung -73.9% | 786-0 renal -68.2% | COLO 205 colon -91.8%

COc1cc2c3c(n(CCCNCCO)c(=O)c2cc1OC)-c1nc2c(cc1C3=O)OCO2
inactive: NCI-H322M lung 16.8% | A549/ATCC NSCLC 35.6%
active: NCI-H23 lung -45% | NCI-H226 lung -88.5% | HOP-62 NSCLC 0.0851% | NCI-H460 lung -43.9% | HOP-92 NSCLC 7.23% | NCI-H522 lung 2.99% | 786-0 renal -25.9% | COLO 205 colon 2.13%

O=C(CSc1nnc(-c2c[nH]c3ccccc23)n1-c1ccccc1)Nc1ccc(C(=O)/C=C/c2ccccc2Cl)cc1
inactive: NCI-H23 lung 36.1% | NCI-H226 lung 75.6% | NCI-H322M lung 97.3% | HOP-62 NSCLC 91.9% | NCI-H460 lung 89% | HOP-92 NSCLC 96.5% | NCI-H522 lung 83.1% | A549/ATCC NSCLC 91.1% | 786-0 renal 103% | COLO 205 colon 96.2%

COc1ccc2c3nc4cc(C)c(C)cc4nc3n(CCN(C)C)c2c1
inactive: NCI-H226 lung 12.1% | HOP-92 NSCLC 27.1% | COLO 205 colon 62.5%
active: NCI-H23 lung 8.28% | NCI-H322M lung 0.682% | HOP-62 NSCLC 8.8% | NCI-H460 lung -50.6% | NCI-H522 lung -22.4% | A549/ATCC NSCLC -59.8% | 786-0 renal -42.7%

Cn1cc(/C=N/Nc2ccnc3cc(Cl)ccc23)c2ccccc21
active: NCI-H23 lung -84.1% | NCI-H226 lung -67.5% | NCI-H322M lung -99.6% | HOP-62 NSCLC -63.8% | NCI-H460 lung -67.5% | HOP-92 NSCLC -68% | NCI-H522 lung -68.1% | A549/ATCC NSCLC -39% | 786-0 renal -65.2% | COLO 205 colon -59%
